Assay outcomes: PubChem BioAssay, National Center for Advancing Translational Sciences (NCATS)
FMDV antiviral – foot and mouth disease virus antiviral activity. FMDV antiviral cell-based qHTS. Potency, µM (top dose mostly 57.9 µM), most hits filed as inhibitors. 410,000 tested, 1.2% active. AID 1159524; calls by dose curve; tested in HEK293T cells; note: read-out not given here; nearly all actives have a fitted effect of over 45% in size
HCV inhibitor – HCV inhibition. Huh7.5.1 HCVcc-Cre infection, luciferase reporter, 44 h. Potency, µM (highest dose often 41.8 µM), hits mostly inhibitors. 340,000 tested, 3.4% active. AID 651820
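Seed cells (1,000/well) for 4 h; treat with compound and infect with HCVcc-Cre, moi about 0.5. Incubate 44 h, then detect luciferase activity.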
Giardia FBPA inh-1 – blocks Giardia fructose-bisphosphate aldolase activity; A8B2U2; purified Giardia FBPA; Potency, µM (highest dose often 59.6 µM), actives largely listed as inhibitors; 290,000 tested, 0.71% active; note: nearly all actives have a fitted effect of over 55% in size
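40 nM FBPA preincubated 10 min at RT with compound (up to 57.5 uM final), then substrate plus GAPDH/TPI/NAD/arsenate coupling and diaphorase/resazurin added. Fluorescence read after 20 min at RT, 525/598 nm.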
VACV mCherry inh – vaccinia inhibition (mCherry reporter) | Vaccinia virus mCherry reporter infection, fluorescence | Potency, µM (titrated, usually from 36.5 µM), most hits filed as inhibitors | 310,000 tested, 0.63% active | AID 720579; calls by dose curve; tested in A549 cells; note: nearly all actives have a fitted effect of over 35% in size
Vaccinia Venus – vaccinia inhibition (Venus reporter); AID 720580; Vaccinia virus Venus reporter expression, fluorescence; 330,000 tested, 0.46% active; Potency, µM (top dose mostly 36.5 µM), most hits filed as inhibitors; calls by dose curve; tested in A549 cells; note: nearly all actives have a fitted effect of over 30% in size
HCMV inh – human cytomegalovirus inhibition. activity change, negative = inhibition, % at 57.5 µM. 410,000 tested, 4.5% active. HFF cells, HCMV-luciferase reporter, 72 h; stronger effect = lower value; in the data active = activity change below about -60%; inconclusive = no clear call, values can overlap the other calls; inactive = above about -39%
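Compounds were evaluated in HFFs infected with an HCMV luciferase reporter virus (MOI 1 PFU/cell). Luciferase in lysates collected 72 h post infection served as the replication measure.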
Giardia growth – blocks growth of Giardia lamblia trophozoites | AID 2785 | 1,500 tested, 5% active | Potency, µM (titrated, usually from 57.5 µM), hits mostly inhibitors | shares compounds with Giardia FBPA inh-1 | Giardia lamblia trophozoite growth inhibition;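 note: trophozoites exposed to compound for 48 h at 37 °C; nearly all actives have a fitted effect of over 70% in size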
Mammalian tox – counter-screen for Giardia aldolase inhibitors: mammalian cell toxicity | mammalian cell viability counter-screen, qHTS | AID 2786 | Potency, µM (titrated, usually from 57.5 µM), actives largely listed as inhibitors | 1,500 tested, 4% active | shares compounds with Giardia FBPA inh-1;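 note: Chinese hamster ovary cells used as mammalian cytotoxicity surrogate; viability measured as cellular ATP by luminescence; compound exposure lasted 48 h before reading; nearly all actives have a fitted effect of over 60% in size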
Giardia FBPA inh-2 – confirmation of Giardia fructose-bisphosphate aldolase inhibitors. shares compounds with Giardia FBPA inh-1. Potency, µM (top dose mostly 57.5 µM), actives largely listed as inhibitors. purified Giardia aldolase enzyme activity, qHTS. 1,500 tested, 5% active; note: nearly all actives have a fitted effect of over 45% in size
Rabbit FBPA inh – selectivity test for Giardia aldolase inhibitors: rabbit aldolase | shares compounds with Giardia FBPA inh-1 | Rabbit muscle FBPA enzyme inhibition, selectivity counter-screen | Potency, µM (doses to about 57.5 µM), hits mostly inhibitors | 1,500 tested, 4% active; note: nearly all actives have a fitted effect of over 60% in size
Target sequence (P00883 whole entry, looked up): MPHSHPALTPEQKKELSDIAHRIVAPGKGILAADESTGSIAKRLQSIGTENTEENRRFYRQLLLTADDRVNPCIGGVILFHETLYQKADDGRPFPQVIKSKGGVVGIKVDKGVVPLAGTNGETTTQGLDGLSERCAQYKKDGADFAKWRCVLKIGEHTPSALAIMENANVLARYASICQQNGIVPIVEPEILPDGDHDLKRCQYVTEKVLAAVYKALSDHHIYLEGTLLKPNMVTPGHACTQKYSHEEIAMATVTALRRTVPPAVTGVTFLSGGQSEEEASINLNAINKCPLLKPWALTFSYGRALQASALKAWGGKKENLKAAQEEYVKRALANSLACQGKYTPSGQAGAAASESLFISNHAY
GAPDH counter – counter-screen for Giardia aldolase inhibitors: GAPDH coupling enzyme; AID 2795; shares compounds with Giardia FBPA inh-1; 1,500 tested, 6% active; GAPDH coupling enzyme counterscreen, biochemical, qHTS; Potency, µM (highest dose often 57.5 µM), actives largely listed as inhibitors; note: nearly all actives have a fitted effect of over 55% in size
Each line names hits and unclear results; the compound was inactive in the other large screens (follow-up assays come after a bar, where shown); [ ] = remark or other dose. An excerpt weighted towards active compounds, which were near 7.5% of everything screened. Unless noted, calls come from the whole dose curve; as a rule, active = well fitted curve in the direction sought with a large enough effect; inconclusive = small, poorly fitted or top-dose-only effect, or another doubt; inactive = no such curve, though single readings can be large; an effect the other way counts as inactive or inconclusive.

CC1CCN(S(=O)(=O)c2ccc(NC(=O)CN3CCCC3)cc2)CC1	HCV inhibitor inconclusive, Giardia FBPA inh-1 inconclusive
COc1ccc(S(=O)(=O)Nc2ccc3c(c2)C(=O)N([C@H](C)CO)C[C@H](C)[C@@H](CN(C)C(=O)NC2CCCCC2)O3)cc1	none (no result: Giardia FBPA inh-1)
CCN(CC)S(=O)(=O)c1ccc(N2CCN(C)CC2)c(NC(=O)c2cc(=O)c3ccccc3o2)c1	none
COC(=O)COc1ccc(C(=O)Cn2c(NCCCO)nc3ccccc32)cc1	none (no result: Giardia FBPA inh-1)
Cc1cc(NC(=O)COC(=O)c2c(C)noc2C)ccc1Br	HCMV inh inconclusive
COc1ccc(C)cc1NC(=O)C(NCC(O)c1ccccc1)c1ccccc1 (centres undefined)	Giardia FBPA inh-1 13µM (no result: VACV mCherry inh, Vaccinia Venus) | Giardia growth inactive | Mammalian tox inactive | Giardia FBPA inh-2 inactive | Rabbit FBPA inh inactive | GAPDH counter inactive
COc1ccc(CN2CCN(C(C)C(=O)N(C)Cc3cccc(F)c3)CC2)cc1OC (centres undefined)	HCV inhibitor inconclusive, Giardia FBPA inh-1 16µM, HCMV inh -102 (no result: VACV mCherry inh, Vaccinia Venus) | Giardia growth inconclusive | Mammalian tox inactive | Giardia FBPA inh-2 inactive | Rabbit FBPA inh inactive | GAPDH counter inactive
CC(=O)OCCCNc1cc(Sc2ccc(C)cc2)c2nonc2c1[N+](=O)[O-]	FMDV antiviral inconclusive, VACV mCherry inh inconclusive, Vaccinia Venus inconclusive
COc1cc(C(=O)NC(=S)Nc2ccc([N+](=O)[O-])cc2)cc(OC)c1OC	Giardia FBPA inh-1 13µM | Giardia growth inactive | Mammalian tox inactive | Giardia FBPA inh-2 inactive | Rabbit FBPA inh inactive | GAPDH counter inactive
Cc1cc(NC(=O)CN2C(=O)NC(CC(C)C)C2=O)ccc1Br (centres undefined)	HCV inhibitor inconclusive (no result: Giardia FBPA inh-1, VACV mCherry inh, Vaccinia Venus)
C/C=C(/C)C(=O)OC1C(OC(C)=O)[C@@]2(CO)C(O)C[C@@]3(C)C(=CCC4[C@@]5(C)CCC(OC6OC(C(=O)O)[C@@H](O[C@@H]7OC(CO)C(O)C(O)C7O)C(O)[C@H]6O[C@@H]6OC(CO)C(O)C(O)C6O)[C@](C)(CO)C5CC[C@@]43C)C2CC1(C)C (some centres undefined)	VACV mCherry inh inconclusive (no result: HCV inhibitor, HCMV inh)
Cc1nn(C)c(C(=O)NC(=S)Nc2ccc([N+](=O)[O-])cc2)c1Cl	HCV inhibitor inconclusive, Giardia FBPA inh-1 13µM | Giardia growth inactive[10.4 µM] | Mammalian tox inactive | Giardia FBPA inh-2 inactive | Rabbit FBPA inh inactive | GAPDH counter inactive
CCc1ccc(OCCn2ccnc2)cc1	Giardia FBPA inh-1 25µM | Giardia growth inconclusive | Mammalian tox inactive | Giardia FBPA inh-2 inactive | Rabbit FBPA inh inactive | GAPDH counter inactive
Cc1ccc(CN2CCCC(C(=O)N3CCCC3)C2)cc1 (centres undefined)	Giardia FBPA inh-1 25µM | Giardia growth inactive[10.4 µM] | Mammalian tox inactive | Giardia FBPA inh-2 inactive | Rabbit FBPA inh inactive | GAPDH counter inactive
COc1cc(NC(C)CCc2ccccc2)cc(OC)c1OC (centres undefined)	FMDV antiviral inconclusive, Giardia FBPA inh-1 12.6µM | Giardia growth inactive[10.4 µM] | Mammalian tox inactive | Giardia FBPA inh-2 inconclusive | Rabbit FBPA inh inconclusive | GAPDH counter inconclusive
CNc1oc(-c2cccs2)nc1S(=O)(=O)c1ccccc1	none
COc1cc(-c2nc(C(=O)NCC3CCCO3)cc3c2[nH]c2ccccc23)cc(OC)c1OC (centres undefined)	FMDV antiviral inconclusive, HCV inhibitor 3.55µM, Giardia FBPA inh-1 8.91µM, VACV mCherry inh inconclusive, Vaccinia Venus inconclusive | Giardia growth inactive | Mammalian tox 39.8µM | Giardia FBPA inh-2 inactive | Rabbit FBPA inh inactive | GAPDH counter inactive
CN1C(=O)/C(=C/c2ccccc2F)Sc2ccc(C(=O)NCC3CCCO3)cc21 (centres undefined)	none (no result: VACV mCherry inh, Vaccinia Venus)
COc1ccc(Nc2nnc(SC(C(=O)Nc3ccc(OC)c(Cl)c3)c3ccccc3)s2)cc1 (centres undefined)	HCV inhibitor inconclusive, HCMV inh inconclusive
N#Cc1c(N)sc(=S)c2c1CCCC2	Giardia FBPA inh-1 18µM | Giardia growth inconclusive | Mammalian tox inactive | Giardia FBPA inh-2 inactive | Rabbit FBPA inh inactive | GAPDH counter inactive
C[n+]1nc(Nc2cccc3ccccc23)sc1-c1ccc(C(=O)O)cc1	none (no result: FMDV antiviral, HCV inhibitor, VACV mCherry inh, Vaccinia Venus, HCMV inh)
